Measured values published in ChEMBL document CHEMBL3988442, “University of Dundee, Small-Polar-MMV Screening Library” (2021).
Among all 48,000 compounds or so, about 13,000 (27%) showed an effect of 50% or more. Some of the results follow.

test system: Wolbachia pipientis; experiment: Anti-Wolbachia Cell-Based Screen; type: functional; set-up: scale not given: in the data most compounds retested in dose-response had high values; details: 5 µM

SMILES | Percent Effect [%]
O=C(CCCc1nc2ccccc2[nH]1)N1CCCC1c1ccccn1 (centres undefined) | -11.11
CN(C)C(=O)c1ccc(CNc2c(Cl)cccc2C#N)cc1 | -8.933
CCn1c(CN2CCCC2)nnc1C1CCN(S(=O)(=O)CC)CC1 | 6.34
Cc1nccn1-c1ccc(C(C)NCc2cccn2C)cc1 (centres undefined) | -7.942
CN(CCc1ccncc1)C(=O)c1sccc1OC(F)F | -13.92
O=C1CC2(CCN(C(=O)c3csc(-c4ccccc4)n3)C2)C(=O)N1 (centres undefined) | 6.339
CSc1ccccc1CN1C[C@H]2CC[C@@H]1CN(Cc1[nH]cnc1C)C2 | -3.423
CN(C)CC(=O)N1Cc2nc(C(=O)NCc3ccncc3)oc2C1 | -11.57
CCN(Cc1nc(C2CC2)no1)Cc1ccc(C#N)cc1F | -4.842
CCC(Nc1ccc(CCN2CCOCC2)cc1)C(N)=O (centres undefined) | 92.12
O=C(Nc1ccccc1N1CCOC1=O)N1CCSCC1 | -8.317
COCCCC(=O)N1CCC(Nc2cccnn2)CC1 | 100.5
COc1cccc(NC(C(N)=O)c2ccc(Br)cc2)c1 (centres undefined) | 1.947
CCN(CC(=O)NCc1nc(C2CC2)no1)Cc1ccc(Cl)cc1 | 3.966
CNc1nc(C(=O)N2CCn3nc(C(=O)OC)cc3C2)cs1 | 99.12
CC(C)c1cc(C(=O)N2CCCN(CCCc3ccccc3)CC2)[nH]n1 | 0.07047
O=C(c1ccccn1)N1CCC2(CNS(=O)(=O)c3cnccc3O2)C1 (centres undefined) | 119.5
CCC(CC)n1nc(C)cc1NC(=O)CC1CCOCC1 | 0.9076
CC(=O)N1CCN(CCNS(=O)(=O)c2cccc(F)c2)CC1 | 146.4
COC(C(=O)NC1CCN(S(C)(=O)=O)CC1)c1ccccc1 (centres undefined) | 12.34
COCCCN(C(=O)c1ccc(-n2ccnc2)cc1)C1CCN(C)CC1 | -6.688
CNc1cc(C2CCCN2Cc2ccccc2OCC(=O)O)ccn1 (centres undefined) | -5.445
O=C(c1cccs1)N1CC[C@H]2[C@@H]1CCC(=O)N2c1cccnc1 | -2.771
Cc1cc(C)n(CC2CN(CCc3ccncc3)CCO2)n1 (centres undefined) | -8.109
CC1=C(C(=O)NCc2cccnc2-n2cnc3ccccc32)OCCO1 | -15.12
CC[C@@H]1N(Cc2ccco2)CCC[C@]12CCC(=O)N2C.O=C(O)C(F)(F)F | 98.83
CN1CCC2(CCN(CC3CCOCC3)CC2)C1=O.O=C(O)C(F)(F)F | -1.769
COCCN1CC(C(=O)N(C)Cc2csc(C)n2)CC1=O (centres undefined) | 9.291
CN(C)c1ncnc2c1CCN(c1cccc(F)c1)CC2 | -12.67
